# According to the supplement of paper PMC10681739:
# Key:
# ETS1 [1] = target: T1, ETS1 (UniProt P14921); assay: ETS1 binding intensity (PBM fluorescence), ETS1 alone (arbitrary fluorescence units); higher = stronger binding; conditions: ETS1 concentration 1 nM; RUNX1 concentration 0 nM
# T1 sequence: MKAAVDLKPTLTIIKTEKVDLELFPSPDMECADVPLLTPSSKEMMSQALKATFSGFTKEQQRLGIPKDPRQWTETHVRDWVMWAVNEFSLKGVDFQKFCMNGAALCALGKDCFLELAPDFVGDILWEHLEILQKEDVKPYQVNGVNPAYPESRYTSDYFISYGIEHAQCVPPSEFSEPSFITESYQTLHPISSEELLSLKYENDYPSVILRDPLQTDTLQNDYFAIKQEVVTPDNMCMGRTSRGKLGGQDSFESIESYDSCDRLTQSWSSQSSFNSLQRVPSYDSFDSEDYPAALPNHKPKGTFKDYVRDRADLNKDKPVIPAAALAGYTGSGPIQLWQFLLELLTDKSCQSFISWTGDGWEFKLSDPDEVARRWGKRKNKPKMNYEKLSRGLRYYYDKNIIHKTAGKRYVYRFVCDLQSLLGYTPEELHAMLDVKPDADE
# ETS1 [2] = target: T1, ETS1; assay: ETS1 binding intensity (PBM fluorescence) in presence of RUNX1, normalised to ETS1-only experiment (arbitrary fluorescence units); higher = stronger binding; conditions: ETS1 concentration 1 nM; RUNX1 concentration 25 nM
Sequence,ETS1 binding intensity (ETS1 [1]),ETS1 binding intensity (ETS1 [2])
AGGGTGTACTCGGAAGTTTCGAGTGGTTGCTTGGTT,451,513
GCTTTGCAGTTTCCTCTGTGGAACACCACACACAGT,418,494
TGGCTTCCTGTCTGTCCTTCATCAGCCCACAGAGGC,517,529
TGGGCCAGCACGTCCGGGTGGTCAGGACGCGCGCTT,458,451
AATTCCCAGGAAGCACTCGGCAGCCACAAACTGATG,539,483
CAGGGAAGTTCGAACTGGGCGGGGCCCACCGCAGTT,336,488
CGGGGCATGCCGGACGCTGTGGTCCTGAAGGCCTGG,536,423
ATGTGCGTGTGCACAGGAAAACCACTGCCAGTATTT,756,789
GTCTTCACATGTAGGGGAAGTGGGTTAGCGTAGGAG,951,1260
TGCTCCACTCGGAAGTGGTGCCGCAGCTCTTCGATG,697,800
TACCGCTGCTTCCTGCCTGCGCGGTGAGCCTGTGCC,829,802
GGGAGGGCGGAAGGCGGCTCTGCGGCAGCAAGCCCC,476,341
CCACTCCAGGAAACTCCTCCAGGTGAGCCCACAACT,500,474
CCCCTTCATCCGCCTCTCTCTCACCGCGCCGCTCCC,449,330
